# Assay outcomes (PubChem BioAssay)
# SSB-PriA inh = inhibitors of Klebsiella pneumoniae PriA binding to SSB C-terminal tail, primary screen, biochemical, AlphaScreen | hit rate 0.6% among 430,000 | inhibition, % at 33 µM | AlphaScreen SSBct-PriA binding, biotinylated peptide | PriA–SSB C-terminal tail interaction (Klebsiella pneumoniae); in the data active = inhibition mostly above about 37%, no sharp cut-off; inactive = mostly below about 20%;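 also: plate controls were negative control peptide for no effect and reference peptide for full effect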
# Mtb betalactam = beta-lactam sensitization of Mtb H37Rv, H37Rv; M. tuberculosis H37Rv growth with meropenem, percent inhibition; hit rate 0.27% among 330,000; inhibition, % at 25 µM; call rule not given here;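 also: growth measured after seven days incubation then overnight dye step; 0% = bacteria only wells and 100% = bacteria with antibiotic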
# Mtb FBA inh = Mtb FBA enzyme inhibitors, primary screen, biochemical, fluorescence, strain H37Rv; purified M. tuberculosis FBA, fluorescence read-out; inhibition, % at 1 µM; hit rate 2.3% among 360,000; AID 588726, 2011;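 also: 0% = vehicle and 100% = reference inhibitor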
# UGM FP inh = M. tuberculosis UGM enzyme inhibitors, primary screen, biochemical, fluorescence polarization, single point | purified UGM, fluorescence polarization probe displacement | AID 504406, 2011 | inhibition, % at 10 µM | hit rate 0.06% among 320,000; in the data active = inhibition above about 10%, passing the limit was not always enough
# GDH-TPI counter-1 = GDH-TPI coupling enzyme inhibitors, primary screen, artefact control for M. tuberculosis FBA inhibitor project, biochemical, absorbance, full deck | GDH-TPI coupled enzyme counterscreen, NADH absorbance | inhibition, % at 4.8 µM | hit rate 1.2% among 360,000 | AID 588335, 2011; in the data active = inhibition above about 30%;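 also: 0% = DMSO wells and 100% = wells lacking the enzyme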
# Rv3671c protease = Rv3671c serine protease inhibitors, primary screen, biochemical, fluorescence polarization, M. tuberculosis H37Rv; P9WHR9; inhibition, % at 5.96 µM; hit rate 0.048% among 320,000; AID 2606, 2010; in the data active = inhibition above about 38%;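 also: extracellular domain of Rv3671c used as enzyme; 0% = enzyme with DMSO and 100% = no enzyme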
# Target sequence (P9WHR9 whole entry, looked up, the tested form may be a part): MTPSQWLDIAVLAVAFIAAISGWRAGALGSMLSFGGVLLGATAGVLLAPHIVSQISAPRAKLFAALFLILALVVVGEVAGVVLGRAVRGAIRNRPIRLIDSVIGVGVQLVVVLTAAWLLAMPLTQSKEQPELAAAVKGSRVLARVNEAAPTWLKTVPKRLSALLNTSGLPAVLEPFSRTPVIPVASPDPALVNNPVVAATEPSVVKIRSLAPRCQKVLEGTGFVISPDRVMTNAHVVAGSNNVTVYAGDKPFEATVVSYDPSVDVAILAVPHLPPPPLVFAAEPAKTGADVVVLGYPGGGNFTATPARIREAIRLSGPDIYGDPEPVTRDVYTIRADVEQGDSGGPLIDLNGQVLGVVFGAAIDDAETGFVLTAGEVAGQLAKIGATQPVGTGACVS
# Mtb FBA confirm = M. tuberculosis aldolase blockers, biochemical, fluorescence, strain H37Rv, confirmation; AID 651616, 2012; hit rate 78% among 5,600; purified M. tuberculosis FBA, fluorescence read-out; inhibition, % at 1 µM; shares compounds with Mtb FBA inh;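 also: 0% = vehicle wells and 100% = reference inhibitor wells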
# GDH-TPI counter-2 = GDH-TPI coupling enzyme inhibitors, artefact control for M. tuberculosis FBA inhibitor project, biochemical, fluorescence, high throughput. shares compounds with Mtb FBA inh. GDH-TPI coupled enzyme counterscreen. inhibition, % at 1 µM. hit rate 81% among 5,600. AID 652141, 2013; in the data active = inhibition above about 10%
# * hit, by the source's call; ? = inconclusive; nt = no result shown; + = active, no number. This is a sample that favours compounds with a hit; in the whole collection about 3.2% have one here. Rule as the data show it, unless noted: active = inhibition above about 27%; inactive = the rest.
SMILES,SSB-PriA inh,Mtb betalactam,Mtb FBA inh,UGM FP inh,GDH-TPI counter-1,Rv3671c protease,Mtb FBA confirm,GDH-TPI counter-2
Cc1nc2c(c(C)nn2-c2ccccc2)c(C)c1CCC(=O)NCCCOC(C)C,0,?,41*,2,3,0,40*,36*
CCC(=O)Nc1nnc(-c2cccs2)s1,-7,-2,27*,0,0,2,0,-4
O=C(O)c1ccc(C=NNC(=O)c2ccccc2NS(=O)(=O)c2cccs2)cc1,-13,4,-1,0,18,8,nt,nt
CCOc1ccc2oc(-c3ccccc3)c(C(=O)N3CCN(C)CC3)c2c1,4,-11,71*,0,21,1,92*,58*
CC(=O)Nc1ccccc1NC(=O)CC(C)=NNC(=O)c1ccc([N+](=O)[O-])c(Cl)c1,-3,nt,nt,nt,nt,nt,nt,nt
Cn1cc(C(=O)N2CC(c3nc(-c4ccco4)no3)C2)nn1,-5,nt,nt,nt,nt,nt,nt,nt
N#Cc1nn(-c2ccccc2)nc1N1CCCCC1,-20,32,38*,0,12,1,129*,106*
OC1c2c(F)cccc2N=C2CCCCCN21 (stereo not drawn),nt,nt,48*,nt,12,nt,141*,138*
COc1cc(C=NNS(=O)(=O)c2ccc(C)c([N+](=O)[O-])c2)ccc1O,-5,nt,nt,nt,nt,nt,nt,nt
COc1cc(C#Cc2c(-c3ccccc3)n(C)c3ccccc23)cc(OC)c1,-7,9,38*,1,8,-5,4,-4
CCOC(=O)C1CCN(C(=O)c2cc3cc4ccc(OC)cc4nc3o2)CC1,1,3,106*,3,24,2,25,17*
CC1=C(C(=O)Nc2ccccc2C(=O)NCc2ccccc2)SCCO1,11,3,-6,-2,-5,-3,nt,nt
O=C(COc1ccc2c3c(c(=O)oc2c1)CCCC3)NCCCN1CCCC1=O,-3,0,62*,-2,14,0,92*,79*
O=C(CSc1nccn1-c1ccccc1)NO,-9,-4,1,0,0,-4,nt,nt
COc1cc(OC)c(NC(=O)c2ccco2)cc1Cl,-7,6,1,-2,14,1,nt,nt
CCOc1cc2c(C#N)c(N3CCCCC3)nc(N)c2c(N)n1,11,92,28*,0,7,3,84*,53*
Fc1cccc2sc(Nc3nc4cc5c(cc4s3)OCCO5)nc12,6,77,39*,1,16,11,-5,-5
Cc1ccc2nc(CNC(=O)C3CCC(=O)N(Cc4ccccc4F)C3)cn2c1 (stereo not drawn),7,-3,18,0,10,nt,nt,nt
Cc1cc(C)n2nc(N)c(N=Nc3cccc(Cl)c3)c2n1,4,88,-8,-2,3,-1,nt,nt
O=C1c2cnc3nc(SCc4cccc(Cl)c4)nn3c2CC2c3ccccc3CCN12 (stereo not drawn),-19,1,1,-1,-8,-5,nt,nt
COc1cc(NC(=O)Nc2ccc(Cl)c(Cl)c2)c(C(=O)O)cc1OC,-6,3,104*,-1,5,16,49*,47*
COc1ccc(-c2noc(-c3ccc4c(c3)OCO4)n2)cc1,-12,2,-3,1,-2,-7,nt,nt
COc1ccc(CNC(=O)C2Cc3c(-c4ccc5c(c4)OCO5)ccnc3O2)cc1OC (stereo not drawn),nt,nt,31*,nt,8,nt,+,+
COc1ccc(-c2cnc3cccnn23)cn1,nt,nt,29*,nt,-4,nt,-8,-7
C=CCOc1ccc2c3c(c(=O)oc2c1)CCCC3,-14,nt,74*,nt,5,nt,+,+
SMILES,SSB-PriA inh,Mtb betalactam,Mtb FBA inh,UGM FP inh,GDH-TPI counter-1,Rv3671c protease,Mtb FBA confirm,GDH-TPI counter-2
CCCc1cc(=O)oc2cc(C)cc(OCC(=O)NCc3ccncc3)c12,-12,0,61*,0,9,-7,53*,41*
O=C(Nc1cccc(C(=O)O)c1)/C(=C/c1cccc([N+](=O)[O-])c1)NC(=O)c1cccc(Br)c1,1,-7,6,-4,-4,0,nt,nt
CNc1cncc(-c2c(OC)cccc2OC)n1,nt,nt,77*,nt,8,nt,+,+
Cc1ccc2nc(-c3ccsc3)c(NC3CCCC3)n2c1,1,4,28*,-1,9,4,18,14*
CCOc1cc(/C=N\n2nnnc2N)ccc1O,nt,-10,4,2,16,-1,nt,nt
COc1ccc(S(=O)(=O)C2CN(C(=O)COc3ccc(Cl)cc3Cl)C2)cc1,-1,nt,nt,nt,nt,nt,nt,nt
Cc1cc(C)c2c(N)c(C(=O)Nc3ncc(C)s3)sc2n1,-3,3,43*,1,20,2,121*,119*
c1ccc(Nc2cccc3c(Nc4ccccc4)cccc23)cc1,16,6,28*,1,11,7,36*,34*
COCCN1C=C(C(=O)OC)C(c2ccc(OC)c(OC)c2)C(C(=O)OC)=C1,-15,-3,29*,0,10,9,135*,98*
COc1ccc2oc(C(=O)OCC(=O)N3CC(C)CC(C)C3)c(C)c2c1 (stereo not drawn),-12,4,31*,0,9,7,57*,51*
Cc1nc(NC(=O)c2n[nH]nc2-c2ccccc2)sc1C,-3,nt,nt,nt,nt,nt,nt,nt
O=S(=O)(c1cccc(Cl)c1)N1CCC(c2nnc(C(F)(F)F)o2)CC1,-3,nt,nt,nt,nt,nt,nt,nt
COCCNC(=O)c1cn(CCOC)c(=O)c2c1c1ccccc1n2C,-2,-9,27*,0,14,-3,134*,104*
NS(=O)(=O)c1ccc(NN=C2CCCc3ccccc32)c([N+](=O)[O-])c1,10,nt,nt,nt,nt,nt,nt,nt
CCCCOc1ccc(C(=O)N/C(=C/C=C/c2ccccc2)C(=O)O)cc1,-10,5,-1,5,22,-7,nt,nt
COCCNC(=O)c1c(N)n(Cc2ccco2)c2nc3ccccc3nc12,-2,13,83*,1,18,-3,76*,67*
